NIH3T3 tox: kills NIH 3T3 cells. 94,000 tested, 4.3% active. AID 1345082. NIH 3T3 viability, CellTiter-Glo ATP luminescence, 48-72 h. Potency, µM (doses to about 96.7 µM), inactives show top-dose activity change, negative = cytotoxicity, usual class: inhibitors; active means well fitted curve in the direction sought with a large enough effect; inconclusive means small, poorly fitted or top-dose-only effect, or another doubt; inactive means no such curve, though single readings can be large; an effect the other way counts as inactive or inconclusive; further: on the % scale 0 is the no-effect control and ±100 the full control effect; nearly all actives have a fitted effect of over 55% in size
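Cytotoxicity is measured as loss of cellular ATP: NIH 3T3 cells (400/well) are exposed to compound for 48 or 72 hr at 37 °C, then CellTiter-Glo luminescence is imaged after 10 min at room temperature.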
FLuc inh: inhibitors of firefly (Photinus pyralis) luciferase; Potency, µM (series often up to 115 µM), usual class: inhibitors; 76,000 tested, 2.5% active; P08659; AID 1347043; purified P. pyralis luciferase, luminescence, biochemical; active means well fitted curve in the direction sought with a large enough effect; inconclusive means small, poorly fitted or top-dose-only effect, or another doubt; inactive means no such curve, though single readings can be large; an effect the other way counts as inactive or inconclusive; further: on the % scale 0 is the no-effect control and ±100 the full control effect; nearly all actives have a fitted effect of over 65% in size
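FLuc 10nM, D-luciferin 10uM, ATP 10uM, Mg acetate 10mM, Tris acetate pH 7.5, Tween/BSA; cpd qHTS; enzyme added last; CCD luminescence.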
HEK293 tox: HEK 293 cell cytotoxicity. Potency, µM (highest dose often 115 µM), for the others: at the top dose activity change, negative = cytotoxicity, most hits filed as inhibitors. AID 1345083. HEK 293 viability, ATP luminescence (CellTiter-Glo), 48-72 h. 94,000 tested, 6.6% active; active means well fitted curve in the direction sought with a large enough effect; inconclusive means small, poorly fitted or top-dose-only effect, or another doubt; inactive means no such curve, though single readings can be large; an effect the other way counts as inactive or inconclusive; further: on the % scale 0 is the no-effect control and ±100 the full control effect; nearly all actives have a fitted effect of over 60% in size
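ATP-coupled CellTiter-Glo luminescence served as viability read-out, recorded 10 min after reagent addition at room temperature. HEK 293 cells, 250 cells/well, had been incubated with pintool-transferred compound for 48 or 72 hr at 37 degree Celsius.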
NPR1 antag: antagonists of human natriuretic peptide receptor Npr1; P16066; HEK293 hNpr1 GloSensor cGMP, ANP-stimulated luminescence; Potency, µM (doses to about 46.3 µM), inactives show at the highest dose activity change, negative = inhibition, usual class: inhibitors; 76,000 tested, 1.6% active; further: on the % scale 0 is the no-effect control and ±100 the full control effect; nearly all actives have a fitted effect of over 60% in size
Target sequence (P16066 whole entry, looked up): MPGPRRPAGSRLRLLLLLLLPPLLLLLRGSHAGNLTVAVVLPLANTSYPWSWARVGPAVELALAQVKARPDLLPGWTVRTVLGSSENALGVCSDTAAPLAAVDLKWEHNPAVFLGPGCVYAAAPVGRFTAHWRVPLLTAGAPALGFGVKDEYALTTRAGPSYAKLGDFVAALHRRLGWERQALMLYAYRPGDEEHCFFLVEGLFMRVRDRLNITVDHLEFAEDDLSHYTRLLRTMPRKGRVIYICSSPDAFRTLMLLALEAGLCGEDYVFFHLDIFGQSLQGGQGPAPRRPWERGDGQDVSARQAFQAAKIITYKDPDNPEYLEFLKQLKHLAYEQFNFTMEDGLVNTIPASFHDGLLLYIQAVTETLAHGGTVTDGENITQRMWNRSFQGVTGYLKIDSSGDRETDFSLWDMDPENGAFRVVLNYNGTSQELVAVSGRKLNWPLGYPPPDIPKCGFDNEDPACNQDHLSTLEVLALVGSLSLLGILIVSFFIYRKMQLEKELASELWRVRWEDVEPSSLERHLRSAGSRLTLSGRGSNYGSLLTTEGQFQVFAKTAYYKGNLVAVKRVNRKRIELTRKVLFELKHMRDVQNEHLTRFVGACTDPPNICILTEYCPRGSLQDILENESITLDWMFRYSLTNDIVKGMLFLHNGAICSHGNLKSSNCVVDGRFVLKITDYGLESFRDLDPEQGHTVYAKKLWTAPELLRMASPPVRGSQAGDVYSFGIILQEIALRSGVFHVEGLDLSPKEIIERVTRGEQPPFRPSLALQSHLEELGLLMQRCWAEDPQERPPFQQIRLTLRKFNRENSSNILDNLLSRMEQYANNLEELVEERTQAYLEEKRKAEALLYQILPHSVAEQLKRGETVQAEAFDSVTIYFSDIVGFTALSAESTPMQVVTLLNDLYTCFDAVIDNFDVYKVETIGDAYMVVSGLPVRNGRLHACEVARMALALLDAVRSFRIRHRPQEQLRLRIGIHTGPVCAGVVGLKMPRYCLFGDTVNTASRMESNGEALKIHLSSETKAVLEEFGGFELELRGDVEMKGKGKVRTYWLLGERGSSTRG
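HEK293 cells stably expressing human Npr1 and cGMP GloSensor pGS-40F, loaded 2 h with 2% GloSensor reagent, given compound 30 min at room temperature. Luminescence read before and 20 min after 0.1 nM hNppA.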
NPR1 antag cnf: confirmation of human Npr1 natriuretic peptide receptor antagonists; shares compounds with NPR1 antag; HEK293 hNpr1 cGMP GloSensor luminescence, ANP-stimulated; Potency, µM (highest dose often 57.6 µM), inactives show at the top dose activity change, negative = inhibition, most hits filed as inhibitors; 1,400 tested, 76% active; further: nearly all actives have a fitted effect of over 70% in size
Npr2 selectivity: selectivity test of Npr1 antagonists against human Npr2 | shares compounds with NPR1 antag | HEK293 hNpr2 GloSensor cGMP luminescence, CNP-stimulated | Potency, µM (titrated, usually from 57.6 µM), without a hit: at the top dose activity change, negative = inhibition, most hits filed as inhibitors | 1,400 tested, 67% active | AID 1347046; further: nearly all actives have a fitted effect of over 70% in size
FLuc inh counter: counter-screen for Npr1 antagonists: firefly luciferase inhibitors. Potency, µM (series often up to 57.6 µM), for the others: at the top dose activity change, negative = inhibition, hits mostly inhibitors. purified FLuc enzyme, luminescence, Km substrate. 1,400 tested, 0.7% active. shares compounds with NPR1 antag. AID 1347047; active means well fitted curve in the direction sought with a large enough effect; inconclusive means small, poorly fitted or top-dose-only effect, or another doubt; inactive means no such curve, though single readings can be large; an effect the other way counts as inactive or inconclusive; further: 0% is about no effect
GloSensor cGMP: counter-screen for Npr1 antagonists: GloSensor control cell line; shares compounds with NPR1 antag; HEK293 GloSensor cGMP, SNP-stimulated, luminescence; Potency, µM (top dose mostly 57.6 µM), without a hit: at the highest dose activity change, negative = inhibition, usual class: inhibitors; 1,400 tested, 69% active; further: on the % scale 0 is the no-effect control and ±100 the full control effect; nearly all actives have a fitted effect of over 70% in size
Numbers without * were called inactive; [ ] = dose if it differs, or a comment. An excerpt weighted towards active compounds, which were near 11% of everything screened. Unless noted, the call rests on the fitted dose curve. Potency means the concentration at half of the fitted maximal effect.

`O=C(Cc1c[nH]c2ncc(-c3cccnc3)cc12)N1CCN(c2ccccn2)CC1` gave NIH3T3 tox inconclusive, FLuc inh inactive, HEK293 tox inconclusive and NPR1 antag -8%[70.6 µM].
`CCOc1ccccc1CNC(=O)c1cc2n(n1)CC(c1ccc3c(c1)OCO3)OC2` (stereo not given) gave NIH3T3 tox inconclusive, FLuc inh inactive, HEK293 tox inconclusive and NPR1 antag -13%.
O=C(CCC1CCCC1)N1CCC2(CC1)CC(N(C(=O)c1ccccc1)C1CC1)CCO2 (stereo not given) was read as NIH3T3 tox inconclusive, FLuc inh inactive, HEK293 tox inconclusive, NPR1 antag inconclusive, NPR1 antag cnf inconclusive, Npr2 selectivity -27%, FLuc inh counter 0% and GloSensor cGMP inconclusive.
COc1ccc(-c2cc(-c3ccc(N4CCOCC4)nc3)cn3cncc23)cc1 was read as NIH3T3 tox inconclusive, FLuc inh inconclusive, HEK293 tox inconclusive and NPR1 antag -3%[70.6 µM].
`COc1ccc(C2Cn3nnc(C(=O)N4CCN(C(=O)c5cccc(C)c5)CC4)c3CO2)cc1` (stereo not given) gave NIH3T3 tox inconclusive, FLuc inh inactive, HEK293 tox 8.9µM*, NPR1 antag 14µM*, NPR1 antag cnf 19µM*, Npr2 selectivity 22µM*, FLuc inh counter 5% and GloSensor cGMP 14µM*.
O=C(CCC1CCCN(S(=O)(=O)c2cccc(F)c2)C1)NCC1CC1 (stereo not given) was read as NIH3T3 tox -24%, FLuc inh inactive, HEK293 tox -31% and NPR1 antag -30%.
For CCn1cc(-c2ccc(C)cc2)cc1C(=O)N1CCN(c2ccccn2)CC1 the results were NIH3T3 tox 35µM*, FLuc inh inactive, HEK293 tox 32µM*, NPR1 antag 14µM*, NPR1 antag cnf 19µM*, Npr2 selectivity 19µM*, FLuc inh counter -2% and GloSensor cGMP 15µM*.
For COc1ccc2nc3n(c2c1)[C@@H](CNCc1ccc2c(c1)OCO2)COC3 the results were NIH3T3 tox inconclusive, FLuc inh inactive, HEK293 tox inconclusive, NPR1 antag 32µM*, NPR1 antag cnf 40µM*, Npr2 selectivity 40µM*, FLuc inh counter -9%[86.2 µM] and GloSensor cGMP 40µM*.
`COCC(=O)N1CCC2(C1)C(=O)N(CCc1ccccc1)c1ccccc12` (stereo not given) gave NIH3T3 tox -17%, FLuc inh inactive, HEK293 tox -23% and NPR1 antag 1%.
CC1=C(C(=O)OC(C)C)C(c2ccccc2Cl)N2C(CC(=O)NCC3CC3)=CSC2=N1 (stereo not given) was read as NIH3T3 tox inconclusive, FLuc inh inactive, HEK293 tox inconclusive, NPR1 antag 11µM*, NPR1 antag cnf inconclusive, Npr2 selectivity 22µM*, FLuc inh counter 6% and GloSensor cGMP inconclusive.
O=C(c1ccnc2ccccc12)N1CCC2(CC1)Nc1ccccc1NC2=O was read as NIH3T3 tox -46%, FLuc inh inactive, HEK293 tox inconclusive, NPR1 antag inconclusive, NPR1 antag cnf 22µM*, Npr2 selectivity inconclusive, FLuc inh counter 3% and GloSensor cGMP 27µM*.
COc1ccc(N2CCN(c3nc(C(=O)NCc4cccc(C)c4)cs3)CC2)cc1 was read as NIH3T3 tox inconclusive, FLuc inh inactive, HEK293 tox 18µM*, NPR1 antag 16µM*, NPR1 antag cnf 15µM*, Npr2 selectivity 15µM*, FLuc inh counter 5% and GloSensor cGMP 12µM*.
CC1=C(C(=O)OC(C)C)C(c2ccc(C)cc2)CC(=O)N1Cc1cccc(C#N)c1 (stereo not given) was read as NIH3T3 tox inconclusive, FLuc inh inactive, HEK293 tox 35µM*, NPR1 antag inconclusive, NPR1 antag cnf inconclusive, Npr2 selectivity inconclusive, FLuc inh counter 1% and GloSensor cGMP -2%.
O=Cc1cccc(-c2ccc(C(=O)O)o2)c1 was read as NIH3T3 tox inactive and HEK293 tox inactive.
`COC(=O)[C@@H]1Cc2c([nH]c3ccccc23)[C@H]2C[C@@H](NCCCn3ccnc3)C[C@@H](c3ccccc3F)N21` gave NIH3T3 tox 7.1µM*, FLuc inh inactive, HEK293 tox inconclusive, NPR1 antag -25%, NPR1 antag cnf -24%, Npr2 selectivity -29%, FLuc inh counter -11% and GloSensor cGMP -7%.
`O=C1Nc2ccccc2OCC12CCN(Cc1ccc(C(F)(F)F)cc1)CC2` gave NIH3T3 tox -30%, FLuc inh inactive, HEK293 tox inconclusive, NPR1 antag 11µM*, NPR1 antag cnf 24µM*, Npr2 selectivity 24µM*, FLuc inh counter -2% and GloSensor cGMP 24µM*.
Screening COc1cccc(-c2nc(N3CCOCC3)cc3c2CN(C)C3=O)c1OC returned NIH3T3 tox inconclusive, FLuc inh inactive, HEK293 tox inconclusive and NPR1 antag 5%[70.6 µM].
Screening Cc1noc2c(N(C)C)cc(-c3cccs3)nc12 returned NIH3T3 tox inconclusive, FLuc inh inactive, HEK293 tox inconclusive and NPR1 antag -8%[70.6 µM].
Screening Cc1cccc(-c2cnc3[nH]cc(CC(=O)N4CCOCC4)c3c2)c1 returned NIH3T3 tox inconclusive, FLuc inh inactive, HEK293 tox inconclusive, NPR1 antag 13µM*, NPR1 antag cnf 13µM*, Npr2 selectivity 25µM*, FLuc inh counter -21%[86.2 µM] and GloSensor cGMP 9.9µM*.
`COc1cc(CN2CCC(C)(NC(C)=O)CC2)cc(-c2ccncc2)c1` gave NPR1 antag cnf 22µM*, Npr2 selectivity 8.9µM*, FLuc inh counter 2%[86.2 µM] and GloSensor cGMP -18%[86.2 µM].
COCCc1noc(-c2ccccc2OC2CNC2)n1 was read as NIH3T3 tox -22%, FLuc inh inactive, HEK293 tox -1% and NPR1 antag 9%.
